# According to PubChem BioAssay AID504452 (The Scripps Research Institute Molecular Screening Center, 2011):
# Calls of active or inactive are those of the source. No stated cut-off is given here; in the data, active means activation above about 85%; inactive means the rest.
# Molecular target: Peroxisome proliferator-activated receptor gamma (Homo sapiens) (UniProt P37231)
# Experiment: partial agonism at human PPARgamma receptor – cell-based, luciferase reporter, luminescence, primary screen (AID 504452);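 further: Cos-1 cells carrying PPARgamma and a response element luciferase reporter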
# Conditions: cell-based PPARg luciferase reporter, at 5 µM, stronger effect = higher value; activation (% of full agonist control): measured here: relative to full agonist control
# Peroxisome proliferator-activated receptor gamma (Homo sapiens), sequence (P37231 whole entry, looked up): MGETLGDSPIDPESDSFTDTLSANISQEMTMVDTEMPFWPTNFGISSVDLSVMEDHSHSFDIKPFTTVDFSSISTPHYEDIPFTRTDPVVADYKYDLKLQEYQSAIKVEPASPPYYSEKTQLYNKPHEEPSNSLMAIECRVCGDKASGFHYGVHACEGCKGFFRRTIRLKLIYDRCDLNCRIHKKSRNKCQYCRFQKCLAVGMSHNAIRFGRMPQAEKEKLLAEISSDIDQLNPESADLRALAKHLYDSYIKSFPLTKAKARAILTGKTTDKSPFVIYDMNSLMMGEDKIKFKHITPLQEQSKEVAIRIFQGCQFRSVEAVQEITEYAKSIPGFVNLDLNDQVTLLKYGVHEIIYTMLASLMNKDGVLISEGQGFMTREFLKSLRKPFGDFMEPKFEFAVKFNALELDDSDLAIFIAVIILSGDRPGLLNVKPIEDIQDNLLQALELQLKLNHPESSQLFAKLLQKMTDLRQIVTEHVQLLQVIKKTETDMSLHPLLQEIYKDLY
Structure (SMILES),activation (% of full agonist control),activation (% of partial agonist control)
CCN(CC)S(=O)(=O)c1ccc(N2CCOCC2)c(NC(=O)C(C)Oc2ccc(F)cc2)c1 (stereo unspecified),29.3%,64.8% (inactive)
COc1ccc(NC(=O)CC2C(=O)Nc3ccccc3N2CC(=O)N2CCCC2)cc1 (stereo unspecified),30.4%,67.3% (inactive)
CSCc1c(C(=O)Nc2ccc(N3CCOCC3)cc2)oc2ccccc12,33.5%,74.2% (inactive)
Cc1ccc(C)c(S(=O)(=O)NCC(c2ccco2)N2CCc3ccccc3C2)c1 (stereo unspecified),29%,64.3% (inactive)
O=C(CCn1c(=O)c2sccc2n(CC(=O)OCc2ccccc2)c1=O)NCc1ccccc1,31.1%,68.8% (inactive)
Cc1ccc(O)c(C(=O)c2cc(C#N)c(=O)n(C(C)c3ccccc3)c2)c1 (stereo unspecified),33.3%,73.7% (inactive)
COc1cccc(NC(=O)c2ccc3c(c2)N(CC(=O)N2CCOCC2)C(=O)C(C)(C)O3)c1,32.5%,71.9% (inactive)
Cn1nc(-c2ccccc2)c(CO)c1Oc1cccc(C(F)(F)F)c1,30.3%,67% (inactive)
O=C(NCCCn1ccnc1)C(=O)NCC(c1ccco1)N1CCN(c2ccccc2)CC1 (stereo unspecified),28.4%,62.9% (inactive)
CC(Oc1ccc(F)cc1)C(=O)Nc1cc(S(=O)(=O)N2CCCCC2)ccc1N1CCOCC1 (stereo unspecified),31.1%,68.8% (inactive)
O=c1c2cn(Cc3ccc(F)cc3)c3ccc(F)cc3c-2nn1Cc1ccc(F)cc1,48.9%,108% (active)
Cc1ccc2[nH]c(=O)c(CN(Cc3cccs3)Cc3nnnn3CC3CCCO3)cc2c1 (stereo unspecified),44.1%,97.6% (active)
Cc1ccc(-n2ncc3c(=O)[nH]c(SCC(=O)N4CCCc5ccccc54)nc32)cc1,36.4%,80.5% (inactive)
